From PubChem BioAssay AID761 (NMMLSC, 2007)
The campaign covered roughly 190,000 compounds. About 400 (0.21%) were called active. Another 2% or so got no clear call; they are omitted.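 How the source made its calls: active means percent activity GTP binding at least 20 points away from the 100% baseline, either down as inhibitor or up as activator; inconclusive means compound flagged as likely green fluorescent from well-wide comparison; inactive means the rest.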 For the sample, actives were picked, then their nearest neighbours and some compounds at random.

Each compound was assayed against Cell division control protein 42 homolog (Homo sapiens) (UniProt P60953) (assay: wildtype Cdc42 fluorescent GTP binding changes, either direction – biochemical, multiplex bead flow cytometry, Bodipy-GTP, primary screen (AID 761;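 further: median bead fluorescence of bound Bodipy-FL-GTP at 100 nM; 0% = excess unlabeled GTP control and 100% = no compound control; below 100% means less GTP binding so inhibitor and above means activator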)). Settings: GST-Cdc42 beads, at 10 µM, actives lie on both sides.
Chain of Cell division control protein 42 homolog (Homo sapiens) (P60953 whole entry, looked up): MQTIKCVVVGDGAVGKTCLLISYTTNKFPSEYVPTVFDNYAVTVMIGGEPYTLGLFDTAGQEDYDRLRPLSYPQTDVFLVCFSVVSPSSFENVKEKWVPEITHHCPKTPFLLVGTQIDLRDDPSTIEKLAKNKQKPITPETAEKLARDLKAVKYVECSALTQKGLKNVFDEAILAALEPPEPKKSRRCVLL

| SMILES | percent activity (GTP binding) |
| --- | --- |
| O=C(N/N=C/c1ccco1)c1ccc(NC(=O)C2CC2)cc1 | 92% (inactive) |
| Nc1nc(SCC(=O)N2CCN(S(=O)(=O)c3ccc(Cl)cc3)CC2)n[nH]1 | 100% (inactive) |
| Cc1cccc(C(=O)NNC(=O)c2cccc([N+](=O)[O-])c2)c1 | 105% (inactive) |
| O=C(O)/C=C/c1cn(-c2ccccc2)nc1-c1cccs1 | 93% (inactive) |
| Cc1ccc(Nc2c(F)c(F)c(F)c(F)c2C(=O)O)c(C)c1 | 134% [activator] (active) |
| CCOc1cc2[nH]c(=O)n(Cc3ccc(C(=O)NCCCN4CCCC4=O)cc3)c(=O)c2cc1OCC | 98% (inactive) |
| O=C(/C=C/c1ccc(Cl)cc1)Nc1ccc(S(=O)(=O)Nc2ncccn2)cc1 | 98% (inactive) |
| CCOC(=O)N1CCC(=NNC(N)=O)CC1 | 102% (inactive) |
| O=C(Cc1cccs1)Nc1nnc(C2CC2)s1 | 99% (inactive) |
| Cc1nc(N2CCC(C)CC2)c2c(C)c(C(=O)Nc3cc(F)ccc3C)sc2n1 | 92% (inactive) |
| CCC(c1nnnn1C1CCCC1)N(Cc1cccs1)Cc1cc2cccc(C)c2[nH]c1=O (centres undefined) | 103% (inactive) |
| O=C(/C=C\c1cn(-c2ccccc2)nc1-c1cccs1)N1CCOCC1 | 100% (inactive) |
| O=C1Nc2cc(Cl)c(Cl)cc2N(O)N1c1ccccc1Cl | 92% (inactive) |
| COc1cc(/C=N/Nc2ccc(C)cc2)cc(Br)c1O | 100% (inactive) |
| Cc1ccccc1NC(=S)NNC(=O)c1cccc(Br)c1 | 91% (inactive) |
| C=CCn1c(-c2sc(-c3ccccc3)nc2C)n[nH]c1=S | 90% (inactive) |
| COc1ncnc2sc3c(c12)CCCC3 | 103% (inactive) |
| O=C(NN=C1CCC(=NNC(=O)c2cccnc2)CC1)c1cccnc1 | 96% (inactive) |
| Fc1cccc(Cc2noc(CN3CCN(c4cnccn4)CC3)n2)c1 | 101% (inactive) |
| Cc1ccc(CSc2nc3[nH]ncc3c(=O)[nH]2)cc1 | 76% (active) |
| COc1ccccc1CNC(=O)c1cc(=O)c2ccccc2o1 | 96% (inactive) |
| COc1ccc(NC(=O)CN2C(=O)CSC2=O)cc1 | 98% (inactive) |
| COc1ccccc1CN(C)c1nnnn1-c1ccccc1 | 102% (inactive) |
| COc1ccc(CCNC(=O)C(=O)NCc2ccccc2C)cc1OC | 100% (inactive) |
| CC(C)(C)c1ccc(C(=O)CSc2ncn[nH]2)cc1 | 103% (inactive) |

| SMILES | percent activity (GTP binding) |
| --- | --- |
| NS(=O)(=O)c1ccc(NC(=O)/C=C/c2ccccc2Cl)cc1 | 97% (inactive) |
| Cc1ccc(C)c(-n2nnnc2SCC(=O)c2c(N)n(C)c(=O)n(C)c2=O)c1 | 93% (inactive) |
| O=C(COC(=O)C1CCCCC1)Nc1ccc([N+](=O)[O-])cc1 | 96% (inactive) |
| COc1cc(/C=C/C(=O)OCC(=O)N2CCOCC2)ccc1OCC#N | 97% (inactive) |
| Cc1cc(NC(=O)CN2C(=O)NC(C)(CCc3ccccc3)C2=O)no1 (centres undefined) | 96% (inactive) |
| Cc1ccc2c(c1)C1CN(C)CCC1N2C(=S)Nc1ccc(Cl)cc1Cl (centres undefined) | 97% (inactive) |
| CCOC(=O)C(NC(C)=O)C(=O)Nc1ccc(OC)cc1 (centres undefined) | 93% (inactive) |
| C/C(Cn1nnc2ccccc21)=N\OC(=O)c1cc(F)c(F)cc1Cl | 89% (inactive) |
| COc1ccccc1N1CCN(C(=O)c2ccc(Cl)c(S(=O)(=O)N3CCCC3)c2)CC1 | 100% (inactive) |
| COc1ccccc1NC(=O)C1=C(C)NC(=O)NC1c1ccc(C)s1 (centres undefined) | 93% (inactive) |
| O=[N+]([O-])c1cccc(/C([O-])=C(/C(=S)Nc2ccccc2F)[n+]2ccccc2)c1 | 95% (inactive) |
| O=C(NCc1ccco1)C(=O)c1cn(CC(=O)N2CCCCCC2)c2ccccc12 | 94% (inactive) |
| COc1ccc(NC(=O)c2c(SC)nsc2SC)cc1 | 105% (inactive) |
| C=CCC1(CC=C)CCCN1C(=O)CC1C(=O)NCCN1Cc1ccccc1OC (centres undefined) | 99% (inactive) |
| CCOC(=O)C1(Cc2cccc(OC)c2)CCCN(S(=O)(=O)c2cccnc2)C1 (centres undefined) | 100% (inactive) |
| CCC(C)(C)NC(=O)C(c1cccc(OC)c1OC)N(CC(C)C)C(=O)CCC(=O)Nc1cc(C)on1 (centres undefined) | 99% (inactive) |
| CCOC(=O)c1ccc(N/C(=N/S(=O)(=O)c2ccccc2)c2ccccc2)cc1 | 98% (inactive) |
| COc1ccc(CN(C)Cc2nc3cc(OC)c(OC)cc3c(=O)[nH]2)c(OC)c1 | 105% (inactive) |
| CCNC(=O)COc1cc(C)c(Br)c(C)c1 | 105% (inactive) |
| Nc1ccc(OCC(O)C[n+]2ccc(CCS(=O)(=O)[O-])cc2)cc1 (centres undefined) | 102% (inactive) |
| CCOC(=O)c1nc(Nc2ccc(C(=O)OC)cc2)c2ccccc2n1 | 74% (active) |
| COCCSc1nnc(NC(=O)c2cc(OC)c(OC)cc2[N+](=O)[O-])s1 | 102% (inactive) |
| O=C(CSc1ncnc2c1nnn2Cc1ccc(F)cc1)NC1CCCC1 | 96% (inactive) |
| CN(CC(=O)Nc1ccccc1[N+](=O)[O-])Cc1ccc(Br)cc1 | 98% (inactive) |
